Bioassay records as filed in PubChem.
A selection: hits, their analogues and other compounds. The true share with any hit is near 2.8%.
pCIP destab – p/CIP-EGFP fusion destabilizers, primary screen, fluorescence, F442A cells | Q05BA5 | 16 h | decrease of EGFP signal, % at 10 µM | 0.01% of 290,000 active;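 active = EGFP signal decrease of at least 30% at 10 µM or well 3 SD below plate mean, unless failing retest; inactive = the rest, including hits failing retest or dose response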
Platelet DG rel – inhibitors of platelet dense granule secretion, primary screen, cell-based, MLPCN, human platelets; human platelet-rich plasma, SFLLRN dense granule ATP release, luminescence; inhibition, %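 (compounds screened at 7.5 µM in platelet-rich plasma)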; 0.22% of 300,000 active; AID 1663, 2009;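 active = mean replicate score, as percent of positive control, at or above 50; inconclusive = mean below 50 but at least one replicate at or above 50; inactive = mean and every replicate below 50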
AHR act – AHR activators, primary screen, cell-based, luminescence, luciferase reporter, human. 2.5% of 320,000 active. AID 2796, 2010. AHR-responsive luciferase reporter cells. activation, % at 5 µM; in the data active = activation above about 47%
Target sequence (P35869 whole entry, looked up): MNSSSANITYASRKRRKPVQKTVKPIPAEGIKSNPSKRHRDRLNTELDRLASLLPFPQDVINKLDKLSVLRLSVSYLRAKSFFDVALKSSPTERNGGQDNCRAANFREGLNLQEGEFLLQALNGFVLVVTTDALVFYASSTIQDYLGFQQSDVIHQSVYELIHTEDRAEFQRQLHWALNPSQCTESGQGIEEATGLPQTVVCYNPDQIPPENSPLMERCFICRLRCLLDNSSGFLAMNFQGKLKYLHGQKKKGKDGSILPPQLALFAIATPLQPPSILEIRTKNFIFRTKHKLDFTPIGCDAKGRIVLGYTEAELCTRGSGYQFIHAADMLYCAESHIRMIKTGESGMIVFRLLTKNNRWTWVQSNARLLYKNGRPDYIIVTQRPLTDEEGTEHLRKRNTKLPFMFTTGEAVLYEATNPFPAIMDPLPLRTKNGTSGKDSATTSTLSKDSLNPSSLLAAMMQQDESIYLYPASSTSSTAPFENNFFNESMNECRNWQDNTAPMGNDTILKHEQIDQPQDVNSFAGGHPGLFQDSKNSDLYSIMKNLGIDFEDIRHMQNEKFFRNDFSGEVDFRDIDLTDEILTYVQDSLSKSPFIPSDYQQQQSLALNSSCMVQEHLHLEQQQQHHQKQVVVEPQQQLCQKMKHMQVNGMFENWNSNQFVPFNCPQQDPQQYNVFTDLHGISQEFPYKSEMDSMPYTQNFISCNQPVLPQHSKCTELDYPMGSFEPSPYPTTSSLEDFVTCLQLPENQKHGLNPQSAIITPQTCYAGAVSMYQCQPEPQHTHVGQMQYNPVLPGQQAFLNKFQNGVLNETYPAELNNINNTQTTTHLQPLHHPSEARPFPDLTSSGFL
HIF activator – HIF pathway transcriptional activators, primary screen, cell-based, U2OS HRE-luciferase, luminescence. U2OS HRE-luciferase reporter; normalized: DMSO 0%, desferrioxamine 100%. activation, % at 7.5 µM (by protocol). 0.32% of 300,000 active. AID 1910, 2009;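 active = mean activation of at least 10% of the iron chelator positive control signal, with at least half of replicates also reaching 10%; inconclusive = mean and replicate majority disagree about reaching 10%; inactive = mean and most replicates under 10%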
PolyA inhibitor – polyadenylation inhibitors in yeast reporter cells, primary screen, luminescence, S. cerevisiae | S. cerevisiae SKY197-pL101 polyadenylation reporter, beta-gal luminescence; efflux-impaired pdr1/pdr3 knockout yeast; score 100 = 6 SD above DMSO | activity score, % at 12 µM | 0.02% of 300,000 active;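 active = lowest replicate activity score at least 50, where 100 means six control SD above control mean; inconclusive = lowest score under 50 but half or more replicates reach 50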;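 note: yeast exposed to compound for 9 h at 30 °C; higher score means more reporter readthrough which indicates perturbed polyadenylation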
AHR act confirm – AHR activators, confirmation, cell-based, luminescence, luciferase reporter, human; shares compounds with AHR act; human cells, AHR-responsive luciferase reporter; activation, % at 9 µM; 87% of 2,300 active; in the data active = activation above about 49%;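 note: HepG2 hepatoma cells carrying a DRE-driven firefly luciferase reporter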
PXR act counter – human PXR activators, counter-screen for AHR activator project, cell-based, luciferase luminescence | shares compounds with AHR act | cell-based PXR reporter | activation, % at 11.6 µM | 88% of 2,300 active | AID 434939, 2010; in the data active = activation above about 11%;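 note: human hepatoma DPX-2 cells expressing full-length human PXR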
Large screens that a line does not name were inactive (follow-up assays come after a bar, where shown).

COc1ccccc1OCC(=O)Nc1c2c(nn1-c1ccccc1)CS(=O)(=O)C2	none
CC1CCCCN1C(=O)COc1ccc(F)cc1 (stereo unspecified)	none
COc1ccc(-c2cc(-c3cc(OC)ccc3O)[nH]n2)cc1	AHR act 159 | AHR act confirm 140 | PXR act counter 18
Cc1cc(NC(=O)NC(=O)c2cccc(OC(F)(F)C(F)F)c2)n[nH]1	AHR act 157 | AHR act confirm 104 | PXR act counter 17
O=[N+]([O-])c1cc(-c2nc(-c3ccncc3)no2)cc([N+](=O)[O-])c1	AHR act 90 | AHR act confirm 72
CCC(C)Sc1nc2c([nH]c3ccccc32)c(=O)n1C (stereo unspecified)	AHR act 87 | AHR act confirm 88 | PXR act counter 52
O=C(N/N=C/c1cccc(O)c1)c1ccc(COc2ccc3c(c2)CCC3)o1	AHR act 118 (no result: Platelet DG rel, HIF activator) | AHR act confirm 64 | PXR act counter 19
O=CC1=C(N2CCOCC2)/C(=C\c2ccccc2)CC1	none
O=C1CCCc2ccccc2N1Cc1cccc(F)c1	none
O=C(NNC(=O)c1ccccc1-n1cccc1)c1ccc(F)cc1	AHR act 90 | AHR act confirm 101 | PXR act counter 43
O=C(NNC(=O)c1sccc1-n1cccc1)c1cccc(Cl)c1	AHR act 133 (no result: Platelet DG rel, HIF activator, PolyA inhibitor) | AHR act confirm 114 | PXR act counter 101
COc1ccc(/C=N/NC(=O)c2nc(Cl)c(Cl)c(N)c2Cl)cc1COc1ccc(F)cc1F	AHR act 84 | AHR act confirm 97 | PXR act counter 60
Cc1ccccc1NC(=O)Nc1ccccn1	none
N#Cc1c(-c2ccc(Br)cc2)cc(-c2cccnc2)nc1N	AHR act 93 | AHR act confirm 73 | PXR act counter 18
COc1ccc(C)cc1NC(=O)C(OC(=O)CNC(=O)c1ccc(Br)cc1)c1ccccc1 (stereo unspecified)	AHR act 81 | AHR act confirm 85 | PXR act counter 51
Cc1nn(-c2ccccc2)c2sc(C(=O)NC3CC3)cc12	AHR act 84 | AHR act confirm 80 | PXR act counter 39
Fc1ccccc1CNc1nc(-c2cccnc2)nc2ccccc12	AHR act 85 | AHR act confirm inactive | PXR act counter 103
O=C(CCN1CCc2ccccc2C1)Nc1ccc2c(c1)OCO2	AHR act 84 | AHR act confirm inactive | PXR act counter 51
Cc1nc(NCCCn2ccnc2)c2oc3ccccc3c2n1	AHR act 79 | AHR act confirm 110 | PXR act counter 23
CC(=O)/C=C/c1ccccc1O	none
Cc1cc(-c2nnc(CCC(=O)NC(C)c3ccccc3Cl)o2)no1 (stereo unspecified)	none
CCCc1cc(=O)oc2cc(C)cc(OCC(=O)N3CCC(C(=O)O)CC3)c12	none
Cc1c(-c2ccc(/C=N/NC(=O)C(=O)Nc3ccccc3F)o2)cccc1[N+](=O)[O-]	none
Cc1cc(C)c(C#N)c(SCC(=O)c2ccccc2)n1	AHR act 148 | AHR act confirm 153 | PXR act counter 29
CC1(c2ccc([N+](=O)[O-])cc2)Nc2ccccc2S1 (stereo unspecified)	none
COc1ccccc1Nc1nc(-c2cccs2)cs1	none (no result: HIF activator)
O=C(Nc1ccccc1C(=O)NC1CC1)c1ccccc1F	none (no result: pCIP destab, Platelet DG rel, HIF activator, PolyA inhibitor)
Cn1c(SCC(=O)NCc2ccccc2)nc2c([nH]c3ccccc32)c1=O	AHR act 84 | AHR act confirm 97 | PXR act counter 126
N#Cc1c(-c2cccs2)cc(-c2cccnc2)nc1N	AHR act 102 | AHR act confirm 130 | PXR act counter 28
COc1cc(OC)cc(-c2c(C#Cc3ccsc3)c3cc(-c4ccc5c(c4)OCCO5)ccc3n2C)c1	none (no result: pCIP destab, Platelet DG rel, HIF activator, PolyA inhibitor)
CC(=O)CC(=O)Nc1ccc(Nc2ccccc2)cc1	none
CC(C)(C)OC(=O)CC12CCCCC1NC(=O)O2 (stereo unspecified)	none
